We go through ten molecules from ChEMBL document CHEMBL1157539, “Thousands of chemical starting points for antimalarial lead identification” (Nature, 2010).

Molecules are shown by their SMILES.

Common to all, as to type: functional
Assay [1] has as its system Plasmodium falciparum. The assay is described as follows: GSK_TCMDC: Inhibition of Plasmodium falciparum 3D7 in whole red blood cells, using parasite LDH activity as an index of growth. Test compounds present at 2uM.
For assay [2], the system named is Plasmodium falciparum. The assay is described as follows: GSK_TCMDC: Inhibition of Plasmodium falciparum Dd2 in whole red blood cells, using parasite LDH activity as an index of growth. Test compounds present at 2uM.
For another assay, the system named is HepG2. The assay is described as follows: GSK_TCMDC: Percent inhibition of human HepG2 cell line. Test compounds present at 10uM.

As to `C[C@H](Nc1nc(C(Oc2ccccc2)c2ccccc2)nc2[nH]ncc12)c1ccccc1` (stereo not given in full), the Inhibition (as a rule, the change of the read-out against control, counted positive when it falls) in the assay on Plasmodium falciparum [1] turned out to be 100%; in the assay with Plasmodium falciparum [2], 56%; in the assay with HepG2, 15%.

`O=C(Nc1ccc(Cl)cc1)Nc1cccc(-c2cccc(-c3nc4ccccc4[nH]3)c2)c1`: the results for the Inhibition with Plasmodium falciparum [1], in the assay on Plasmodium falciparum [2] and in the assay with HepG2 were 100%, 56% and 70%, respectively.

Take `Cc1cc(C(=O)Nc2ccc3c(c2)CCN3C2CCN(Cc3ccc(O)cc3)C2)no1` (stereo not given): the Inhibition in the assay on Plasmodium falciparum [1] stood at 95%; in the assay with Plasmodium falciparum [2] it was 86%; in the assay on HepG2, 3%.

On to `CCCCNc1nccc2ccc(-c3ccncc3)cc12`, for which the Inhibition in the assay on Plasmodium falciparum [1] came out at 93%; with Plasmodium falciparum [2], 1%; with HepG2, 6%.

For `COc1ccc(CNc2ccnc(-n3cnc4cc(C)c(C)cc43)n2)cc1Cl.O=C(O)C(F)(F)F`, the Inhibition is 100% in the assay with Plasmodium falciparum [1], 100% in the assay with Plasmodium falciparum [2] and 6% with HepG2.

In the case of `COc1cccc(CNc2ncc(-c3ccsc3)c(-c3nccs3)n2)c1`, the Inhibition with Plasmodium falciparum [1] turned out to be 89%; with Plasmodium falciparum [2], 82%; in the assay on HepG2 it was 9%.

`CCCCNC(=O)[C@H](CC1CCCCC1)NC(=O)c1ccc(O)c(-c2cccc(C(F)(F)F)c2)c1`: the figures for the Inhibition in the assay with Plasmodium falciparum [1], in the assay with Plasmodium falciparum [2] and with HepG2 were 98%, 86% and 0%, respectively.

As for `Cc1ccc(C2(CN3CCC(NC(=O)c4n[nH]cc4Cl)CC3)CCCCC2)cc1`, the figures for the Inhibition in the assay on Plasmodium falciparum [1], with Plasmodium falciparum [2] and with HepG2 were 97%, 96% and 0%, respectively.

In the case of `CC(C)N1CCC(N(Cc2ccc(-c3ccc(C(F)(F)F)cc3)cc2)C(=O)CCCn2c(CCc3cccc(F)c3F)nc(=O)c3ccccc32)CC1.O=C(O)C(O)C(O)C(=O)O`, the Inhibition in the assay on Plasmodium falciparum [1] worked out at 89%; with Plasmodium falciparum [2] it was 60%; with HepG2, 45%.

Take `CC(C)(C)c1cc(C(=O)N2CCN(c3ccc(C(F)(F)F)cn3)CC2)n(Cc2ccc(F)cc2)n1`: the Inhibition was determined as 88% in the assay on Plasmodium falciparum [1], 26% in the assay with Plasmodium falciparum [2] and 4% in the assay with HepG2.
